Screening results deposited in PubChem by National Center for Advancing Translational Sciences (NCATS).
The list is not random: actives were taken first. Their share in the collection is about 12%.
Sfp inh = blocks B. subtilis Sfp PPTase activity; Q9F4F7; Biochemical Sfp PPTase activity, qHTS; Potency, µM, inactives show largest response in the series, negative = inhibition, usual class: inhibitors; 310,000 compounds, 3.5% hits; AID 1490;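 note: the enzyme is Sfp with the accession as filed and its product quenches rhodamine fluorescence; 0% = enzyme reaction without inhibitor and -100% = no enzyme wells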
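Step 1, compound plus 15 nM Sfp-PPTase, 15 min, room temperature. Step 2, add rhodamine-CoA (5 uM) and BHQ-2-YbbR (12.5 uM). Step 3, read 525/598 nm fluorescence at 0 and 30 min.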
G9a block = inhibitors of human histone lysine methyltransferase G9a; 350,000 compounds, 8.8% hits; G9a H3K9 monomethylation, AlphaScreen, 2 h; Potency, µM (highest dose often 102 µM), for the others: at the top dose activity, negative = inhibition, usual class: inhibitors; Q96KQ7; AID 504332; note: % is set by controls: 0 for no effect and ±100 for the full control effect; nearly all actives have a fitted effect of over 75% in size
Target sequence (Q96KQ7 913-1193 limits assumed): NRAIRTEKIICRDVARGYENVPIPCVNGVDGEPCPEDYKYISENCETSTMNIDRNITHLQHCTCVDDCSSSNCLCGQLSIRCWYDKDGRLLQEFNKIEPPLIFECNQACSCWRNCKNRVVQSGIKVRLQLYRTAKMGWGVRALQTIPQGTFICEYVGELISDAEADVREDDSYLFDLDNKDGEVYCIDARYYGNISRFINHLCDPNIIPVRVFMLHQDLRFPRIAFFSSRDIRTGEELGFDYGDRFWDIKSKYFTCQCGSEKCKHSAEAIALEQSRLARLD
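Using a bead-based AlphaScreen, monomethylated H3K9 product from 2 h room-temperature reactions (G9a 20 nM, peptide 500 nM, SAM 20 uM) was detected with 0.5 ug/mL rabbit anti-H3K9me1 antibody.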
BAZ2B inh = inhibitors of human BAZ2B bromodomain. AlphaScreen BAZ2B-H3K14Ac peptide displacement. Potency, µM (top dose mostly 114 µM), for the others: top-dose activity change, negative = inhibition, usual class: inhibitors. 360,000 compounds, 4.4% hits; note: % is set by controls: 0 for no effect and ±100 for the full control effect; nearly all actives have a fitted effect of over 60% in size
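In this displacement format the biotinylated H3(5-23) peptide acetylated at Lys14 serves as ligand at 50 nM, with BAZ2B at 50 nM in PBS pH 7.4 containing 0.01% Tween-20. Donor and acceptor beads are 10 ug/mL final.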
PLK1 PBD inh = blocks phosphopeptide binding to human PLK1 polo-box domain; P53350; Plk1 PBD binding of FITC phosphopeptide, fluorescence polarization; Potency, µM, inactives show max response, negative = inhibition, usual class: inhibitors; 360,000 compounds, 2.8% hits; AID 720504; note: series mostly up to about 57 µM; % is set by controls: 0 for no effect and ±100 for the full control effect; nearly all actives have a fitted effect of over 65% in size
HP1b binding inh = inhibitors of HP1-beta chromodomain binding to methylated histone tails. Potency, µM (titrated, usually from 114 µM), without a hit: top-dose activity change, negative = inhibition, hits mostly inhibitors. P83916. AlphaScreen HP1-beta / biotin-H3K9me3 peptide binding. 390,000 compounds, 0.56% hits; note: nearly all actives have a fitted effect of over 70% in size
Target sequence (P83916 whole entry, looked up): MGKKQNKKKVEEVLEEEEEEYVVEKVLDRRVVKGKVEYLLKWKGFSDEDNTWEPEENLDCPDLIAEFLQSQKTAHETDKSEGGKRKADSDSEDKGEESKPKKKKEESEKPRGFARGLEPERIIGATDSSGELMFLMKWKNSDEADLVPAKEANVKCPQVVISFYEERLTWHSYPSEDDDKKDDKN
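Compound inhibition of the preformed complex between 50 nM HP1-beta and 50 nM biotinylated H3K9me3 peptide was read by AlphaScreen. Buffer was PBS pH 7.4 with 0.01% Tween-20. Incubations ran 30 min at room temperature, with 10 ug/mL donor/acceptor beads.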
JMJD2A Tudor = inhibitors of human JMJD2A Tudor domain; O75164; AlphaScreen JMJD2A-Tudor / H3K4me3 peptide binding; Potency, µM (top dose mostly 114 µM), without a hit: at the top dose activity change, negative = inhibition, hits mostly inhibitors; 390,000 compounds, 4.4% hits; note: % is set by controls: 0 for no effect and ±100 for the full control effect; nearly all actives have a fitted effect of over 50% in size
The depositor's hits bear a star; ? = inconclusive; · = no result given; [ ] = dose if it differs, or a comment. Calls come from the whole dose curve; as a rule, active = well fitted curve in the direction sought with a large enough effect; inconclusive = small, poorly fitted or top-dose-only effect, or another doubt; inactive = no such curve, though single readings can be large; an effect the other way counts as inactive or inconclusive. Potency is the fitted concentration of half-maximal effect.

SMILES	Sfp inh	G9a block	BAZ2B inh	PLK1 PBD inh	HP1b binding inh	JMJD2A Tudor
O=C(Nc1ccc2nc(SCC(=O)N3CCCc4ccccc43)sc2c1)c1cccc(Cl)c1	·	-15%[59 µM]	-12%	·	28%	-14%
CC(C)(C)OC(=O)N[C@@H](C(=O)OC(C)(C)C)c1ccccc1	·	-5%[0.501 µM]	-6%	-17%	48%	1%
COC(=O)N1CCCCC1c1cc(C(=O)Nc2ccc(OC)cc2C)no1 (centres undefined)	·	·	·	4%	·	·
COc1ccccc1C(=O)NCCC(=O)OCC(=O)Nc1ccc(S(N)(=O)=O)cc1	·	-9%[12.7 µM]	5%	1%	31%	-8%
Cc1ccc(C)c(/C=C/C(=O)c2ccccc(=O)c2O)c1	?	45µM*	56µM*	?	-26%	?
CC1CCN(C(=O)CC2C(=O)Nc3c2c(=O)n(C)c(=O)n3Cc2ccccc2)CC1 (centres undefined)	-9%	8.9µM*	23%	-7%	18%	-6%
O=C(CSc1nc(-c2ccccc2)cs1)NCCCN1CCCC1=O	·	·	·	-4%	33%	-6%
Cc1ccc(NNC(=O)c2ccno2)cc1C	-17%	6.3µM*	1%	?	-3%	79µM*
CC1(O)CC2CC1C(C(=O)O)C2C(=O)O (centres undefined)	·	·	·	-2%	11%	-19%
Cc1c(C(=O)N2CCCCC2)c(S(=O)(=O)NCc2ccc(Cl)cc2)c(C)n1C	11%	1%	?	24µM*	-8%	-36%
COc1ccc(OCCCC(=O)Nc2nc(-c3ccccn3)cs2)cc1	40µM*	?	50µM*	27µM*	-13%	-33%
Cc1ccc(N(Cc2ccco2)C(=O)c2ccc(N3CCCCC3)c([N+](=O)[O-])c2)cc1	-16%	?	?	-9%	?	18µM*
CCc1ccc(Nc2nnc(SCC(=O)Nc3sccc3C(N)=O)s2)cc1	-15%	11µM*	?	-7%	0%	-33%
COCCCn1c(-c2ccc(Cl)cc2)n[nH]c1=S	2%	4µM*	-17%	-12%	-11%	7.9µM*
CC(C)CC(=O)N1CCN(c2ccc([N+](=O)[O-])cc2Cl)CC1	16%	-2%[59 µM]	-4%	27µM*	-8%	-32%
CNc1cccc2c1C(=O)c1ccccc1C2=O	11%	8.9µM*	3.2µM*	-11%	8.9µM*	2.8µM*
N#C/C(=C/c1ccc(N2CCOCC2)o1)C(=O)Nc1ccccc1	?	-2%	-26%	79%	17%	-21%
O=C(Nc1ccccc1N1CCCC1)c1ccc(N2CCCC2=O)cc1	·	35µM*	-24%	-3%	8%	-23%
CCC(C)C(=O)Nc1nnc(CCc2ccccc2)s1 (centres undefined)	10%	·	33%	24µM*	4%	71µM*
C=CCNC(=S)NC(=O)c1csc([N+](=O)[O-])c1	56µM*	25µM*	-21%	-16%	-15%	-31%
Cc1cc(C)c(C)c(C(=O)c2ccccc2C(=O)O)c1C	17%	·	-9%	-11%	27%	-9%
CCSC1=C(C#N)C(c2ccc(F)cc2)CC(=O)N1 (centres undefined)	-4%	-13%	6%	-4%	32%	-3%
CCOc1ccc(NC(=O)c2c(C)nn(-c3ccc(F)cc3)c2-n2cccc2)cc1	·	?	-6%	·	17%	-8%
O=C(CCc1ccccc1)NNC(=O)c1ccccc1C(=O)O	2%	10µM*	1%	8%	37%	-8%
COc1ccc(NC(=S)NNC(=O)c2ccccc2OC(F)F)cc1	3%	?	0%	-10%	5%	-20%
COc1ccc(/C=N/NC(=O)c2ccccc2)cc1CN1CCN(c2ccc(F)cc2)CC1	15%	26%[12.7 µM]	-5%	-11%	1%	-16%
Cc1cc(-c2n[nH]c(=S)n2/N=C/c2ccc(Br)s2)n[nH]1	-20%	?	-37%	-27%	-25%	13µM*
